# TRPV1 agonist = HTS Assay for Compounds that Act as Agonists of the Vanilloid Receptor 1. activation, % at 8.33 µM. actives 0.19% (n = 320,000). TRPV1-expressing cells, Fluo-8 calcium influx, agonist mode; in the data active = activation above about 80%; inconclusive = between about 30% and that limit
#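 Cells expressing TRPV1 were dye-loaded with Fluo-8 and read kinetically: 10 s baseline, 3 min after compound (agonist portion), then 2 min after EC20 capsaicin (allosteric enhancer portion). Calcium-bound dye fluorescence at 480/520 nm.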
# Gal4-VP16 FLuc = VP16 counterscreen qHTS for inhibitors of ROR gamma transcriptional activity | Drosophila S2 Gal4-VP16 UAS-luciferase, luminescence, 20 h | Potency, µM (top dose mostly 53.6 µM), usual class: inhibitors | actives 3.5% (n = 310,000) | AID 2546, 2010;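 also: Gal4-VP16 expression switched on by copper sulfate through the metallothionein promoter; nearly all actives have a fitted effect of over 50% in size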
# RORgamma inh = qHTS for inhibitors of ROR gamma transcriptional activity; Nuclear receptor ROR-gamma (Mus musculus), P51450; Drosophila S2 Gal4-RORgamma UAS-luciferase reporter, 20 h; Potency, µM (doses to about 53.6 µM), usual class: inhibitors; actives 5.4% (n = 310,000); also: nearly all actives have a fitted effect of over 60% in size
#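 In this cell-based reporter format, copper sulfate (700 uM final) drives Gal4–ROR gamma fusion expression from a metallothionein promoter in Drosophila Schneider cells; compounds preincubated 1 hr, reporter read after 20 hr at ambient temperature.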
# uPA generation = qHTS for Inhibitors of Cell Surface uPA Generation; actives 0.31% (n = 330,000); AID 540303, 2011; Potency, µM (series often up to 38.3 µM), most hits filed as inhibitors; cell surface uPA generation assay, qHTS; active = well fitted inhibition curve with a large enough effect; inconclusive = small, poorly fitted or top-dose-only effect; inactive = no such curve, though single readings can be large or run the other way; tested in mouse RAW 264.7 cells; also: nearly all actives have a fitted effect of over 55% in size
# TRPV1 potentiator = HTS Assay for Compounds that Act as Potentiators of the Vanilloid Receptor 1. TRPV1-expressing cells, Fluo-8 calcium influx, capsaicin EC20 potentiation. potentiation, % at 8.33 µM. AID 540277, 2011. actives 0.02% (n = 320,000); in the data active = potentiation above about 80%; inconclusive = between about 30% and that limit
#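 Fluo-8 calcium influx in TRPV1-expressing cells, kinetic read (ex 480/em 520 nm). Compound added and read 3 min for agonist activity, followed by capsaicin at EC20 final and 2 min further read for enhancement.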
# Numbers stand for hits; n = inactive; u = inconclusive; x = no result shown; [ ] = dose if it differs, or a comment. The list is not random: actives were taken first. Their share in the collection is about 5.8%. Unless noted, calls follow the shape of the dose curve; as a rule, active = well fitted curve in the direction sought with a large enough effect; inconclusive = small, poorly fitted or top-dose-only effect, or another doubt; inactive = no such curve, though single readings can be large; an effect the other way counts as inactive or inconclusive.
SMILES,TRPV1 agonist,Gal4-VP16 FLuc,RORgamma inh,uPA generation,TRPV1 potentiator
CCCCOc1cccc(-c2cc(C(=O)NNC(=S)NCC)c3ccccc3n2)c1,u,u,n,n,n
O=C(Nc1ccc(Oc2cccc3ccccc23)cc1)c1ccco1,n,u,u,n,n
COc1ccc2c(c1)cc(C(=O)N/N=C/c1c(O)c(C(=O)O)cc3ccccc13)n2C,n,17.8µM,11.2µM,n,n
Cc1noc(C)c1CSc1ncnc2sc(C)c(C)c12,n,n,n,n,n
NC(=S)N/N=C/c1cccnc1,x,n,n,x,x
Cc1ccc(Cn2ncc(Cl)c(Cl)c2=O)cc1,n,u,u,n,n
Cc1cccc(N2CCN(C(=O)CCCn3c(=S)[nH]c4cc5c(cc4c3=O)OCO5)CC2)c1C,n,4.5µM,3.2µM,n,n
S=C(Nc1ccccc1)Nc1nc2ccccc2n1CCOc1ccccc1,n,7.1µM,1.1µM,x,n
Cc1ccc(Nc2c(-c3ccccn3)nc3cc(C)ccn23)cc1,u,u,13µM,n,n
CNC(=O)CC1C(=O)N(c2ccc(F)cc2)C(=S)N1NC(=O)c1ccc(Br)cc1 (stereo not drawn),n,u,n,n,n
O=C(O)c1ccc2c(=O)n(-c3ccccc3F)c(=S)[nH]c2c1,n,n,n,n,n
CC(CC(=O)N1CCN(c2cccc(Cl)c2)CC1)S(=O)(=O)c1ccc2c(c1)NC(=O)CO2 (stereo not drawn),n,14.1µM,n,u,n
CCn1cc(C(=O)NCCc2ccccc2)c(=O)c2cc(S(=O)(=O)N3CCCC3)ccc21,96.4,n,u,n,n
O=C(Nc1nnc(-c2ccc3c(c2)OCCO3)o1)c1ccc(Cc2ccccc2)cc1,n,7.1µM,5.6µM,n,n
COc1cccc(-c2csc(N3CCN(C(=S)Nc4cccc(C)c4)CC3)n2)c1,n,3.2µM,7.1µM,u,n
S=c1[nH]nc(Cc2cccs2)n1-c1ccccc1Cl,n,u,6.3µM,n,n
COc1ccccc1-n1cc(-c2ccc(Br)cc2)[nH]c1=S,n,10µM,4.5µM,n,n
Cc1ccc(N(C)C(=O)c2cnn(-c3ccccc3)c2C)c(C)c1,n,n,u,n,n
O=C(N/N=C/c1ccc(O)c(O)c1)NC12CC3CC(CC(C3)C1)C2,n,n,n,n,n
CCCCc1ccc(S(=O)(=O)N2CCC3(CC2)OCCO3)cc1,n,n,u,n,n
O=C(CCNC(=O)c1ccccc1)OCC(=O)c1cccc(Cl)c1,n,n,n,n,n
CCOCCCNC(=S)NNC(=O)CCn1nc(C)c(Br)c1C,n,3.16µM,1.41µM,x,n
O=C(/C=C/c1ccc(O)c(O)c1)O[C@@H]1C[C@@](O)(C(=O)O)C[C@H](O)[C@@H]1O,x,n,n,x,x
COc1ccc(NC(=O)c2cc(OCCCN(C)C)nn2Cc2ccccc2)cc1,x,n,n,x,x
CCOC(=O)N1CCN(Cc2ccccc2Cl)CC1,n,n,n,x,n
SMILES,TRPV1 agonist,Gal4-VP16 FLuc,RORgamma inh,uPA generation,TRPV1 potentiator
COC/C=C/C1=CC2=CC(=O)C(C)(OC(=O)c3ccc(Cl)nc3)C(=O)C2=CO1 (stereo not drawn),x,n,n,x,x
COc1ccccc1C(C[N+](=O)[O-])c1c(N)n(C)c(=O)n(C)c1=O (stereo not drawn),n,14µM,u,u,n
S=C(Nc1ccc2nsnc2c1)N1CCCC1,n,11µM,7.9µM,n,n
COC(=O)c1ccc(C#CC(NP(=O)(c2ccccc2)c2ccccc2)c2ccccc2)cc1 (stereo not drawn),x,n,u,x,x
C/C(=N\NC(=O)c1cccc(Br)c1)c1ccc(Br)cc1,x,u,u,n,x
CCOC(=O)Cn1cc(/C=N/NC(=O)CC#N)c2ccccc21,x,n,n,n,x
CCC1=C[C@@H]2CN(C1)Cc1c([nH]c3ccccc13)[C@@](C(=O)OC)(c1cc3c(cc1OC)N(C)[C@H]1[C@@](O)(C(=O)OC)[C@H](OC(C)=O)[C@]4(CC)C=CCN5CC[C@]31[C@@H]54)C2,x,n,n,x,x
O=C(NNC1=C(C(=O)C(F)(F)F)CCC1)c1ccc(Br)cc1,n,u,u,n,n
COc1ccc(C2CCCN2C(=S)Nc2ccc(C)c(C)c2)cc1OC (stereo not drawn),n,u,13µM,n,n
COCCNC(=S)N(CCc1c(C)[nH]c2ccc(OC)cc12)Cc1ccco1,n,n,n,n,n
COc1ccc(-c2cn3c(C)c(C(=O)Nc4cc(NC(C)=O)ccc4OC)sc3n2)cc1,n,u,13µM,u,n
CC(C)CC(=O)NC(=S)Nc1nc(-c2ccc(Cl)cc2)cs1,n,u,8.9µM,n,n
Cc1cc(=O)oc2cc(NC(=O)CC(N)C(=O)O)ccc12 (stereo not drawn),x,n,n,x,x
CC(=O)C1(C)C(=O)N(c2ccc(F)cc2)C(=O)N1c1ccc(F)cc1 (stereo not drawn),x,x,x,n,x
CCOC(=S)SCc1cn2ccc(C)cc2n1,n,u,14µM,n,n
Fc1ccccc1OCCn1c(=S)[nH]c2ccccc21,n,4.5µM,5.6µM,n,n
CC1(C)Cc2c(oc3ncn4ncnc4c23)CO1,n,n,n,n,n
CCC(CO)[n+]1c(C)cc(/C=C2\Sc3ccccc3N2Cc2ccccc2)cc1C (stereo not drawn),n,7.08µM,u,n,n
Cc1cccc(C(=O)Nc2nnc(Cc3ccccc3)s2)c1,n,n,n,n,n
Cn1ccnc1C1CCCCN1Cc1nc(-c2ccc(Cl)cc2)no1 (stereo not drawn),n,u,10µM,n,n
CCn1c(-c2ccc3[nH]c(C)c(C)c3c2)n[nH]c1=S,n,13µM,11µM,n,n
CCOC(=O)N1CCN(c2nc(C(F)(F)F)nc3c(C)cc(C)cc23)CC1,u,20µM,u,n,n
CCCCOC(=O)NC1CCS(=O)(=O)C1 (stereo not drawn),n,n,n,n,n
Cc1occc1C(=O)NNC(=S)Nc1ccccc1,n,n,14µM,x,n
CN(C(=S)NC(=O)c1ccccc1Br)C1CCCCC1,n,3.16µM,0.891µM,x,n
SMILES,TRPV1 agonist,Gal4-VP16 FLuc,RORgamma inh,uPA generation,TRPV1 potentiator
COC(=O)c1cc(Sc2c(Cl)cccc2Cl)ccn1,n,n[10 µM],u,n,n
O=S(=O)(/N=C(/c1ccc(F)cc1)N1CCCCC1)c1ccc(Cl)cc1,n,n,n,u,n
C=CCNc1nc2c(c(=O)n(C)c(=O)n2C)n1CC,n,n,n,n,n
OCC1O[C@@H](OC2C(O)C(CO)O[C@@]2(CO)O[C@@H]2OC(CO)C(O)C(O)C2O)C(O)C(O)C1O (stereo partly drawn),x,n,n,x,x
O=C(O)COc1ccccc1/C=N/NC(=O)c1cc(-c2ccccc2)nc2ccccc12,n,n,n,n,n
O=C(Nc1cccc(S(=O)(=O)N2CCOCC2)c1)C1=NN(c2ccccc2)C(=O)CC1,n,n,n,n,n
OC(CNCCC1C=Nc2ccccc21)Cn1c2ccc(Cl)cc2c2cc(Cl)ccc21 (stereo not drawn),n,12.6µM,u,n,n
O=C(Nc1ccccc1)N1CCC2(CC1)CCN(C(=O)c1csnn1)CC2,x,n,n,x,x
